Test results from PubChem BioAssay AID1159580 (chemical genetic matrix, 2015).
Hit rate of the full screen: of about 5,500 compounds, about 2,000 (36%) were called active. Another 18% or so got no clear call; they are omitted. No stated cut-off is given here; in the data, active means normalized growth mostly below about 0.91 (no sharp cut-off); inconclusive means no clear call, values can overlap the other calls; inactive means mostly above about 0.92. The list shows a part of the results.

Assay: chemical genetic growth profiling, strain panel (AID 1159580);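 further: tested at 20 µM; growth read once vehicle control cultures reached saturation at 30 °C; 1 = growth at the plate median or of vehicle wells; lower values mean less growth of the strain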
Details: growth OD

Measured: normalized growth

N#CCCC1(CCC#N)c2ccccc2-c2ccccc21
inactive: S. cerevisiae deletion strains, locus YAL013W, strain DEP1, hits give low values 0.99 | S. cerevisiae deletion strains, locus YBR229C, strain ROT2, hits give low values 1.02 | S. cerevisiae deletion strains, locus YDL101C, strain DUN1, hits give low values 1.03 | S. cerevisiae deletion strains, locus YDL134C, strain PPH21, hits give low values 1.02 | S. cerevisiae deletion strains, locus YDR150W, strain NUM1, hits give low values 1.01 | S. cerevisiae deletion strains, locus YEL061C, strain CIN8, hits give low values 1.01 | S. cerevisiae deletion strains, locus YGR078C, strain PAC10, hits give low values 1.01 | S. cerevisiae deletion strains, locus YHR030C, strain SLT2, hits give low values 1.05 | S. cerevisiae deletion strains, locus YHR087W, strain rtc3, hits give low values 1.03 | S. cerevisiae deletion strains, locus YJR043C, strain POL32, hits give low values 1.01 | S. cerevisiae deletion strains, locus YJR075W, strain HOC1, hits give low values 1.01 | S. cerevisiae deletion strains, locus YLR039C, strain RIC1, hits give low values 1.06 | S. cerevisiae deletion strains, locus YLR058C, strain SHM2 (second series), hits give low values 1.01 | S. cerevisiae deletion strains, locus YLR085C, strain ARP6, hits give low values 1.03 | S. cerevisiae deletion strains, locus YLR262C, strain YPT6, hits give low values 1.01 | S. cerevisiae deletion strains, locus YML094W, strain GIM5, hits give low values 1.03 | S. cerevisiae deletion strains, locus YMR219W, strain ESC1, hits give low values 1.03 | S. cerevisiae deletion strains, locus YMR263W, strain SAP30, hits give low values 1.02 | S. cerevisiae deletion strains, locus YNL153C, strain GIM3, hits give low values 1.04 | S. cerevisiae deletion strains, locus YNL298W, strain CLA4 (second series), hits give low values 1.01 | S. cerevisiae deletion strains, locus YNL322C, strain KRE1, hits give low values 1.01 | S. cerevisiae deletion strains, locus YNR030W, strain Alg12, hits give low values 1 | S. cerevisiae deletion strains, locus YOL006C, strain TOP1, hits give low values 1.08 | S. cerevisiae deletion strains, locus YPL055C, strain LGE1, hits give low values 1.03 | S. cerevisiae deletion strains, locus YPL241C, strain CIN2, hits give low values 1.01 | S. cerevisiae deletion strains, locus YPR135W, strain CTF4, hits give low values 1.11 | S. cerevisiae strains, strain wild type, hits give low values 1.03
